The list is not random: actives were taken first. Their share in the collection is about 2.4%.
Pol eta inh: qHTS for Inhibitors of Polymerase Eta. DNA polymerase eta (Homo sapiens), Q9Y253. Potency, µM (series often up to 114 µM), without a hit: at the highest dose activity change, negative = inhibition, hits mostly inhibitors. recombinant Pol eta, fluorescent DNA replication assay. AID 588591, 2011. 1.2% of 390,000 active; further: on the % scale 0 is the no-effect control and ±100 the full control effect
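Fluorescent replication assay: 50 nM final substrate added after a 15 min room-temperature compound preincubation with 10 nM enzyme. Signal taken at 0 min and again at 10 min.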
POLB inh: qHTS Assay for Inhibitors of DNA Polymerase Beta. P06746. Pol beta primer extension/strand displacement, fluorescence kinetic. AID 485314, 2010. Potency, µM (highest dose often 114 µM), inactives show top-dose activity change, negative = inhibition, usual class: inhibitors. 1.3% of 340,000 active; further: on the % scale 0 is the no-effect control and ±100 the full control effect
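Values derive from four-parameter Hill fits of normalized kinetic data: reads at 0 and 10 min following addition of 50 nM substrate to 10 nM Pol beta preincubated 15 min with compound.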
Pol kappa inh: qHTS for Inhibitors of Polymerase Kappa. purified Pol kappa, fluorescent DNA synthesis assay, 10 min. DNA polymerase kappa (Homo sapiens), Q9UBT6. Potency, µM (highest dose often 107 µM), for the others: at the top dose activity, negative = inhibition, hits mostly inhibitors. 0.53% of 400,000 active; further: on the % scale 0 is the no-effect control and ±100 the full control effect
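Kinetic fluorescence screen: compound preincubated 15 min RT with 10 nM enzyme; 50 nM substrate (final) initiates; reads at 0/10 min.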
FEN1 inh: qHTS Assay for the Inhibitors of Human Flap endonuclease 1 (FEN1); P39748; Recombinant FEN1 flap cleavage, fluorescence, 15 min; Potency, µM (highest dose often 114 µM), without a hit: top-dose activity change, negative = inhibition, actives largely listed as inhibitors; 0.35% of 390,000 active; AID 588795, 2011; further: on the % scale 0 is the no-effect control and ±100 the full control effect; nearly all actives have a fitted effect of over 65% in size
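With each library titrated from low to high concentration, compounds met 10 nM FEN1 for 15 min at room temperature before 50 nM substrate was added; readings at 0 and 15 min fed four-parameter Hill curve fits.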
WRN inhibitor: qHTS for Inhibitors of WRN Helicase; 0.46% of 360,000 active; AID 651768, 2012; Potency, µM (top dose mostly 114 µM), inactives show at the highest dose activity change, negative = inhibition, actives largely listed as inhibitors; Bifunctional 3'-5' exonuclease/ATP-dependent helicase WRN (Homo sapiens), Q14191; WRN helicase unwinding, fluorescent forked duplex, kinetic; further: on the % scale 0 is the no-effect control and ±100 the full control effect; nearly all actives have a fitted effect of over 55% in size
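WRN at 20 nM final preincubated with compound 15 min at room temperature; reaction started with 100 nM fluorophore/quencher forked duplex oligonucleotide and 2 mM ATP final. Unwinding followed kinetically by red fluorescence (ex 525, em 598 nm).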
Pol iota inh: qHTS for Inhibitors of Polymerase Iota; AID 588590, 2011; 1% of 390,000 active; Pol iota fluorescent replication assay, 10 min; Potency, µM (highest dose often 115 µM), for inactives: top-dose activity, negative = inhibition, actives largely listed as inhibitors
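Fluorescent replication assay read twice, at 0 min and 10 min after adding 50 nM (final) substrate. Enzyme (10 nM) and compounds were first incubated 15 min at room temperature; enzyme-free buffer wells were negative controls.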
* hit, by the source's call; ? = inconclusive; / = no result given; ! = a repeat was not active; [ ] = dose if it differs, or a comment. The call rests on the fitted dose curve; in most records, active means well fitted curve in the direction sought with a large enough effect; inconclusive means small, poorly fitted or top-dose-only effect, or another doubt; inactive means no such curve, though single readings can be large; an effect the other way counts as inactive or inconclusive. Potency means the concentration at half of the fitted maximal effect.

SMILES	Pol eta inh	POLB inh	Pol kappa inh	FEN1 inh	WRN inhibitor	Pol iota inh
Cc1ccc(S(=O)(=O)NCC(=O)N(CC(=O)NCC2CCCO2)Cc2ccco2)cc1 (stereo unspecified)	-11.9%	12.6µM*	-7.7%	15.5%	-2.7%[57.1 µM]	20.9%
CN(C)c1ccc(C(=C2c3ccccc3-c3ccccc32)c2ccc(N(C)C)cc2)cc1	/	/	-1.3%	-4.9%	/	12.5%
CSCC[C@H](NC(=O)[C@@H]1CCCN1C(=O)[C@H](CCCN=C(N)N)NC(=O)[C@H](CC(C)C)NC(=O)[C@@H]1CCCN1C(=O)[C@@H](NC(=O)[C@@H](N)CCC(N)=O)C(C)C)C(=O)N[C@H](C(=O)N[C@@H](Cc1ccc(O)cc1)C(=O)N[C@@H](CCCCN)C(=O)O)[C@@H](C)O	/	/	-18.3%[60.1 µM]	/	/	/
Cc1cc[n+](CC(=O)c2ccc(F)cc2)c2ccccc12	/	/	-8.9%	13.2%	/	0.3%
C=CCN1C(=O)/C(=C/c2ccsc2)SC1=S	1.3%	11.8%	-17.0%	14.4%	-1.8%	1.1%
Cc1cc(C=C2C(=O)c3ccccc3C2=O)c(C)n1-c1cccc(C(=O)O)c1	44.7µM*	?	?	-33.8%	-16.5%	?
CCOc1ccc(C=Nc2ccc(/C=C/c3ccnc4ccccc34)cc2)cc1OCC	/	/	-9.1%	-7.1%	/	-9.0%
Cc1cc(O)c(C(C)C)cc1N=Cc1ccc([N+](=O)[O-])cc1	-19.6%	/	-3.5%	3.9%	?	10µM*
O=C(c1ccccc1)c1c(O)cc(-c2ccccc2)oc1=O	-9.5%	15.8µM*	-17.3%	-3.6%	-21.4%	-5.0%
CC(=O)N1CCc2c(sc(NC(=O)C3CC3)c2-c2nc3ccccc3s2)C1	25.1µM*	24.4%	-19.1%	?	-13.6%	47.8%
O=C(NCc1ccco1)c1ccc(-c2csnn2)cc1	-6.8%	10µM*	-8.4%	-7.6%	4.8%	?
CCOc1ccc(CCNC(=O)c2nnn(CC(=O)Nc3ccc(C)cc3)c2N)cc1OCC	-0.8%	25.1µM*	?	-7.4%	-12.2%	?
CCOC(=O)c1c(NC(=O)Cc2coc3cc(C)ccc23)sc2c1CCCC2	-13.6%	-20.8%	-18.0%	-2.4%	/	-3.3%
Cc1ccc(NC(=O)C2=C(c3ccccc3)S(=O)(=O)CCS2(=O)=O)cc1	-7.1%	5.9%	-7.6%	0.8%	22.4µM*	?
CSCCC(NC(=O)c1ccccc1)C(=O)OCC(=O)NCc1ccco1 (stereo unspecified)	?	/	-20.6%	-3.7%	-13.7%	70.8µM*
COc1ccc(CN(C)CC(=O)Nc2sc3c(c2C#N)CCC3)c(OC)c1	-25.7%	20µM*	-13.2%	-11.6%	0.0%[57.1 µM]	32.1%
Cc1ccc(-c2csc(/C(C#N)=C/c3ccccc3Cl)n2)cc1	-19.5%	?	-3.9%	-4.5%	/	10.0%
O=C(NNC(=O)c1ccc(Br)s1)NC1CCCCC1	-9.6%	22.4µM*	-16.4%	7.6%	?	18.7%
CCC(/C=C1\Sc2ccc(OC)cc2N1CCO)=C\c1sc2ccc(OC)cc2[n+]1CCO	14.1µM*	22.4µM*	?	35.5µM*	50.1µM*	?
CCCCn1c(C)cc2c(c1=O)C1O[C@](c3ccsc3)(Cc3ccccc31)O2	/	2.24µM*	/	/	/	/
C=C1C(n2cnc3c(=O)[nH]c(N)nc32)C[C@H](O)[C@H]1CO (stereo partly specified)	/	/	4.8%[19.4 µM]	/	/	/
COc1cc(/C=C(\C#N)c2nc3ccc(C)cc3[nH]2)ccc1OC(C)C	-5.2%	-25.0%	-17.6%	10.3%	/	1.0%
CO[C@@]1(NC(=O)CSCC#N)C(=O)N2C(C(=O)O)=C(CSc3nnnn3C)CS[C@@H]21	2.24µM*!	-2.1%	-4.5%[60.1 µM]	-0.6%	/	?
COC(=O)CCCC1=CC2=CC(=O)C(C)(OC(=O)c3cccs3)C(=O)C2=CN1CCc1c[nH]c2ccccc12 (stereo unspecified)	-3.8%	-14.9%	?	-5.7%	-4.4%[57.1 µM]	50.1µM*
COc1ccc(-n2c(=O)cnc3cnc(N4CCN(C)CC4)nc32)cc1	/	/	1.6%[60.1 µM]	/	/	/
SMILES	Pol eta inh	POLB inh	Pol kappa inh	FEN1 inh	WRN inhibitor	Pol iota inh
O=C(O)c1cc(O)c2c(c1)[C@H]([C@H]1c3cc(C(=O)O)cc(O)c3C(=O)c3c(O[C@@H]4OC(CO)C(O)C(O)C4O)cccc31)c1cccc(O[C@@H]3OC(CO)C(O)C(O)C3O)c1C2=O (stereo partly specified)	/	/	0.891µM*	/	/	/
Cc1cc(C)cc(OCC(=O)Nc2ccc(-n3cnnn3)cc2)c1	-11.9%	/	2.2%	-0.8%	-5.6%	31.6µM*
CC(=O)Oc1cc(O)c2c(=O)c(OC(C)=O)c(-c3ccc(OC(C)=O)c(OC(C)=O)c3)oc2c1	2.82µM*	/	7.08µM*	2.82µM*	?	8.91µM*
CN(C)c1ccc(/C=C/c2cc[n+]([O-])c3ccccc23)cc1	/	/	1.8%	14.9%	/	5.6%
CC(C)Sc1ncc(Cl)c(C(=O)Nc2ccc(S(=O)(=O)N3CCCCC3)cc2)n1	-24.0%	15.4%	-3.5%	-13.8%	/	20.3%
CC(=O)Nc1ccc(-c2nnc(SCc3ccccc3)n2C)cc1	/	/	-6.1%	-1.0%	/	61.4%
CC(C)OCC(O)CN1CCN(CCN2C(=O)c3cccc4cccc(c34)C2=O)CC1 (stereo unspecified)	-14.4%	?	-21.7%	-23.1%	19.1%	18.1%
COC(=O)c1ccc(Cn2cc(/C=C\[N+](=O)[O-])c3ccccc32)o1	-8.3%	0.7%	-13.5%	-20.1%	-22.6%	?
COc1cc2sc3ccc(-c4ccc5[nH]ccc5c4)cc3c(=O)c2cc1OC	-5.7%	/	-43.5%	-15.6%	-10.0%	79.4µM*
O=[N+]([O-])c1cc2no[n+]([O-])c2cc1N1CCCCC1	15.8µM*	/	?	50.1µM*	?	?
O=C(O)C1CSC(c2ccncc2)N1 (stereo unspecified)	2.7%	-18.5%	-12.8%	-3.9%	-32.0%	14.6%
C=C(C)COc1ccc2oc(C)c(C(=O)OCCOC)c2c1	0.9%	14.7%	-2.1%	-12.5%	3.7%	89.1µM*
O=C(CSc1cccc(C(F)(F)F)c1)NC(=O)NCc1ccco1	-25.1%	?	?	-19.2%	?	?
CC[C@]12c3[nH]c4ccccc4c3CCN1C(=O)C(CC(=O)NCCCn1ccnc1)C[C@@H]2C(=O)N1CCN(C(=O)C2CC2)CC1 (stereo partly specified)	-10.2%	/	-12.4%	12.2%	-0.7%	-6.9%
c1ccc2c(c1)SCc1c-2[nH]c2ccccc12	/	/	4.9%[60.1 µM]	/	/	/
